Laboratory results reported in the supplement of paper PMC10849652.
Of roughly 7,900 targets only a part is listed; those with a hit were picked by preference. About 0.6% of all pairs of compound and target were hits. A number with no mark means an inactive call.

Experiments:
Experiment in all cases: log2 fold change, soluble protein after heating vs DMSO (PISA); higher = thermal stabilisation; K562 cells, 10 uM, 30 min; active = over 0.2 and 3.5 SD of the protein, either way, in both replicates (recomputed)
saracatinib = compound: CN1CCN(CCOc2cc(OC3CCOCC3)c3c(Nc4c(Cl)ccc5c4OCO5)ncnc3c2)CC1 [saracatinib]
Procedure, shortened: (§1)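 Aliquots of K562 cells (2×10^6 cells/mL) treated with 10 μM compound for 30 min were heated for 3 min over 48°C-58°C. After pooling and extraction in PBS with 0.5% NP-40 at 4°C, soluble protein from a 21,000xg, 90 min spin was quantified by TMTpro 16plex LC-MS/MS with channel sums equalised. Thermal stability is expressed against control samples, from duplicates, as a log2 fold change.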

sotrastaurin = compound: CN1CCN(c2nc(C3=C(c4c[nH]c5ccccc45)C(=O)NC3=O)c3ccccc3n2)CC1 [sotrastaurin]
Procedure, shortened: as §1

alvocidib = compound: CN1CC[C@H](c2c(O)cc(O)c3c(=O)cc(-c4ccccc4Cl)oc23)[C@H](O)C1 [alvocidib]
Procedure, shortened: as §1

Tubastatin A = compound: CN1CCc2c(c3ccccc3n2Cc2ccc(C(=O)NO)cc2)C1 [Tubastatin A]
Procedure, shortened: as §1

[1] = compound: CNC(=O)C1=CC=CC=C1NC2=NC(=NC=C2Cl)NC3=C(C=C(C=C3)N4CCOCC4)OC
Procedure, shortened: as §1

defactinib = compound: CNC(=O)c1ccc(Nc2ncc(C(F)(F)F)c(NCc3nccnc3N(C)S(C)(=O)=O)n2)cc1 [defactinib]
Procedure, shortened: as §1

rucaparib = compound: CNCc1ccc(-c2[nH]c3cc(F)cc4c3c2CCNC4=O)cc1 [rucaparib]
Procedure, shortened: as §1

[2] = compound: CNc1nc(-c2ccc3c(N)n[nH]c3c2)cc(N2C[C@@H](C(=O)NC3CCCCC3)CC[C@H]2C)n1
Procedure, shortened: as §1

encorafenib = compound: COC(=O)N[C@@H](C)CNc1nccc(-c2cn(C(C)C)nc2-c2cc(Cl)cc(NS(C)(=O)=O)c2F)n1 [encorafenib]
Procedure, shortened: as §1

[3] = compound: COC(=O)[C@H](CCSC)NC(=O)C1=C(C=C(C=C1)NC[C@H](CS)N)C2=CC=CC=C2
Procedure, shortened: as §1

Sequence of UniProt Q99460 (Q99460 whole entry, looked up): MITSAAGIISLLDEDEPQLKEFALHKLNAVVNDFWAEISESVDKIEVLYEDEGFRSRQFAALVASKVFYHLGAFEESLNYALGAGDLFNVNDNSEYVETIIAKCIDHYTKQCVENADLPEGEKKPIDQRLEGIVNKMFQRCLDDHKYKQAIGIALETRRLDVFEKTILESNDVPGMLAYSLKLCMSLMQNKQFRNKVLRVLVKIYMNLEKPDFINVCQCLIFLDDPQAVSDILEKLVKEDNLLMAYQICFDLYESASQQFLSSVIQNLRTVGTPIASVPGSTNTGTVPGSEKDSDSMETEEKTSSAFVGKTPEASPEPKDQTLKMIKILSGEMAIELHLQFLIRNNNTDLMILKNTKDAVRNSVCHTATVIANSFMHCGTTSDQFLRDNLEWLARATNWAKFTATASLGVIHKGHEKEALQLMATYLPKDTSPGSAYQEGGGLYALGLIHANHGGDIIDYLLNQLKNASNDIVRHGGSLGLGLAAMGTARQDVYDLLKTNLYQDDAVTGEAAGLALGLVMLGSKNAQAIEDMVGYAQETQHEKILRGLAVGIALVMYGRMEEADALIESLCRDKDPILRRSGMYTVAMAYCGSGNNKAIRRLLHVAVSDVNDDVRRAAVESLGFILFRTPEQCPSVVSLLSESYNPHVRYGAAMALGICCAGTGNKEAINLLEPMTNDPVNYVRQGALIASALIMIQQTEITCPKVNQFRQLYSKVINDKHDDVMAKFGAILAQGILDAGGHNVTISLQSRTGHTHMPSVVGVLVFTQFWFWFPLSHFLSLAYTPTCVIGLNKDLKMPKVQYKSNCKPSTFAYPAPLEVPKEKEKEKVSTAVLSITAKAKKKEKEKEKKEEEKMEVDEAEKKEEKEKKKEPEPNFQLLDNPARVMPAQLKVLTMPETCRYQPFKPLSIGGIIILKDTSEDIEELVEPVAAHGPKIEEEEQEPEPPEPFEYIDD
Sequence of UniProt P17980 (P17980 whole entry, looked up): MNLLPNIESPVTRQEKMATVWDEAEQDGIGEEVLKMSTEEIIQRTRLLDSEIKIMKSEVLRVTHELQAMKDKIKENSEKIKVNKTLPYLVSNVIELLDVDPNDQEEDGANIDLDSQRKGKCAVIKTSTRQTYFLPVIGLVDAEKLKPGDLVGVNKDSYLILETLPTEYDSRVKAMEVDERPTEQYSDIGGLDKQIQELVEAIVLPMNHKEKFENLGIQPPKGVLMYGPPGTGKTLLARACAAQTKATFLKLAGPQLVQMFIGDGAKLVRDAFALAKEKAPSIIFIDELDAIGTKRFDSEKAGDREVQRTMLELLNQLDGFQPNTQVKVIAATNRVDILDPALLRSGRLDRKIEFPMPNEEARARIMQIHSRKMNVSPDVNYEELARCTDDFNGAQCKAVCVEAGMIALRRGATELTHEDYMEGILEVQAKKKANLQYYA
Sequence of UniProt O96011 (O96011 whole entry, looked up, change not shown): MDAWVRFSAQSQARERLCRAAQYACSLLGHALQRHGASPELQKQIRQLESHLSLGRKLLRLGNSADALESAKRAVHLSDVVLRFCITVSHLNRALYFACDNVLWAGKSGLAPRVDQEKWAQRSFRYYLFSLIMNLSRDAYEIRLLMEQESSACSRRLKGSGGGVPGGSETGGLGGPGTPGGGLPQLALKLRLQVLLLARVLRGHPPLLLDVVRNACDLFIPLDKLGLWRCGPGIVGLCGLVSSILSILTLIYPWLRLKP
Sequence of UniProt Q9Y2Y1 (Q9Y2Y1 whole entry, looked up): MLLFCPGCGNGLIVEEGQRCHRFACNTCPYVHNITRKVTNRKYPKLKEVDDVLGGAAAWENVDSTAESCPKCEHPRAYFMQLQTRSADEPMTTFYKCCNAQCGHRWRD
Sequence of UniProt Q13356 (Q13356 whole entry, looked up): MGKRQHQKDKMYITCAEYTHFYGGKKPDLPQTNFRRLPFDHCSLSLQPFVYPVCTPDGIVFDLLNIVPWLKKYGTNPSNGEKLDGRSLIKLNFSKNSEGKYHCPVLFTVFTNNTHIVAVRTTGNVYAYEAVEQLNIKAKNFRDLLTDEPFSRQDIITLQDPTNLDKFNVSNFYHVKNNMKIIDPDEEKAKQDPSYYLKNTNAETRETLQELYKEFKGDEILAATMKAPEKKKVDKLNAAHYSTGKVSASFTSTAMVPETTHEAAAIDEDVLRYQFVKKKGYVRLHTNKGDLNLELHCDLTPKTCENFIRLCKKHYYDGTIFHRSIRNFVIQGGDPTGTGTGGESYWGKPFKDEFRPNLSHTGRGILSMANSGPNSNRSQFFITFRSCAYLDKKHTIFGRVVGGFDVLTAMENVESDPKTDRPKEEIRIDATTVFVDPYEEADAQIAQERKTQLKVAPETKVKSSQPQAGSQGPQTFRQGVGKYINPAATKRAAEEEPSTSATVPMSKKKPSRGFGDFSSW
Sequence of UniProt Q86TP1 (Q86TP1 whole entry, looked up): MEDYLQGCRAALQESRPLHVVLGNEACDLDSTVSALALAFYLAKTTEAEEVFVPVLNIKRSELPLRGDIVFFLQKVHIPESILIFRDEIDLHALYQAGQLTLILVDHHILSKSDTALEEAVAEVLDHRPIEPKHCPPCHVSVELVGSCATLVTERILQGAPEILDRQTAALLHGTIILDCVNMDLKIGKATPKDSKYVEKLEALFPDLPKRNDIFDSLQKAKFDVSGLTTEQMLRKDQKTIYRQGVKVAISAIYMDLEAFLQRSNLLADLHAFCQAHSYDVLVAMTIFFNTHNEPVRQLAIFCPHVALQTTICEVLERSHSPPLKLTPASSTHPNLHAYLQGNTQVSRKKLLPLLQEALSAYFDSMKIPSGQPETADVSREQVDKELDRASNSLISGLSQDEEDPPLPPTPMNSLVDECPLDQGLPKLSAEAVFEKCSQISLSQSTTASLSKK
Sequence of UniProt P06737 (P06737 whole entry, looked up): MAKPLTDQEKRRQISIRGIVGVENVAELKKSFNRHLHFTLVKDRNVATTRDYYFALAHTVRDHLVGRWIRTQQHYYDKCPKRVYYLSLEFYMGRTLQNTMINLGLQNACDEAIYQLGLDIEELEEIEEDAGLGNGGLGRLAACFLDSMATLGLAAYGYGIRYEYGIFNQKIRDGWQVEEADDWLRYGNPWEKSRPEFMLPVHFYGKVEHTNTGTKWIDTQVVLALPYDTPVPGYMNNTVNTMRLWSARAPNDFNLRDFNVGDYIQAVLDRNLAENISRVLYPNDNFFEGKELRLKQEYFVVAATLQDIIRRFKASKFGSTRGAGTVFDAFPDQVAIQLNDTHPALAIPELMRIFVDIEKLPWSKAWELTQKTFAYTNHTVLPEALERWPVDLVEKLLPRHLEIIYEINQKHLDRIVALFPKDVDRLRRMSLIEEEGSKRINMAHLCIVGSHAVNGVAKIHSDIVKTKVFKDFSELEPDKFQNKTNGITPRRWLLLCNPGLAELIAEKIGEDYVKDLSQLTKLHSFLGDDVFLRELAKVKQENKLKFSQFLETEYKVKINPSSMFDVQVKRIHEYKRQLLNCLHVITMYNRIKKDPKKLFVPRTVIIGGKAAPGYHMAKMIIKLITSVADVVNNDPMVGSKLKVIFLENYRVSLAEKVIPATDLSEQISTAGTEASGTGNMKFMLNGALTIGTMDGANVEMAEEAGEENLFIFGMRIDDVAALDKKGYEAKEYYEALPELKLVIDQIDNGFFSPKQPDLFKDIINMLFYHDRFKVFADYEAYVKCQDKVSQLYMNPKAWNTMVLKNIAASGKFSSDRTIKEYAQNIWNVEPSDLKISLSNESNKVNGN
Sequence of UniProt Q9UBV8 (Q9UBV8 whole entry, looked up): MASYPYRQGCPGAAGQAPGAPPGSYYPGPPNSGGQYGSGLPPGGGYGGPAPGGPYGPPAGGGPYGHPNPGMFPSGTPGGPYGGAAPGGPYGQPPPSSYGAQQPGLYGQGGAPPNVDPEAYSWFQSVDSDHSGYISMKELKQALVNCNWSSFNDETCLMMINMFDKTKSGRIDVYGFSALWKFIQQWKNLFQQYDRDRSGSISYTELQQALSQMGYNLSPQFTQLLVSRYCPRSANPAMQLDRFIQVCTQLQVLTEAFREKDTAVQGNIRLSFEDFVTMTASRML
Sequence of UniProt Q5JRX3 (Q5JRX3 whole entry, looked up): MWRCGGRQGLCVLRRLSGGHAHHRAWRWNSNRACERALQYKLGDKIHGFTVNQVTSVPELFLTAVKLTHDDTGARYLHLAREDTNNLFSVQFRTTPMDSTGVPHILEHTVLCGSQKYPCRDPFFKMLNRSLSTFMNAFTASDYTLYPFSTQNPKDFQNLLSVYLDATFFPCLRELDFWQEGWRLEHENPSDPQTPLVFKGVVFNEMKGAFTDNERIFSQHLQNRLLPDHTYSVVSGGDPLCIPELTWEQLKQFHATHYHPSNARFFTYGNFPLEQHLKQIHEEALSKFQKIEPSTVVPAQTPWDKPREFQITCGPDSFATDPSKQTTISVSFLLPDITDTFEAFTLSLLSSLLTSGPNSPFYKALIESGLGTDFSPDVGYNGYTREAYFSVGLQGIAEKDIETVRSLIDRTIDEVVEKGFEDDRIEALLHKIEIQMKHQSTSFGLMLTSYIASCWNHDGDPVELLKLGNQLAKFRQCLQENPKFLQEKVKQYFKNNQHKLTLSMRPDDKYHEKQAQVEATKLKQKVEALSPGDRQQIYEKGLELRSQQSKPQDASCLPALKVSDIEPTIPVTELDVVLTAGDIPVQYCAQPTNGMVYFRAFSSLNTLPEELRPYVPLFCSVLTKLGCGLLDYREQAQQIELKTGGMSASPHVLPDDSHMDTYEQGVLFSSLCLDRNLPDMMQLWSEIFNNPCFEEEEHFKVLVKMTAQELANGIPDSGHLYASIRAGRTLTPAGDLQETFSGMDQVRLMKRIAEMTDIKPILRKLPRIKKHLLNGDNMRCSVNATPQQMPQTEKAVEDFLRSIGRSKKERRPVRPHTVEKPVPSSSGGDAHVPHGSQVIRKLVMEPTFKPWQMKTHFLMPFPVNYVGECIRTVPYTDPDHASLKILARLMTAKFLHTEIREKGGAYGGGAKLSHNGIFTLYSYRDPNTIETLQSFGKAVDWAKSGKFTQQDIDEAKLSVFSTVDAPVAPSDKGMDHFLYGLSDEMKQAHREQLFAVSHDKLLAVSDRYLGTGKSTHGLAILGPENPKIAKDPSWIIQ

| Target | log2 fold change (saracatinib) | log2 fold change (sotrastaurin) | log2 fold change (alvocidib) | log2 fold change (Tubastatin A) | log2 fold change [1] | log2 fold change (defactinib) | log2 fold change (rucaparib) | log2 fold change [2] | log2 fold change (encorafenib) | log2 fold change [3] |
| --- | --- | --- | --- | --- | --- | --- | --- | --- | --- | --- |
| PSMD1 (UniProt Q99460) | -0.033 | -0.064 | 0.051 | 0.016 | 0 | 0.087 | -0.003 | 0.048 | 0.062 | 0.018 |
| PSMD3 (UniProt O43242) | -0.06 | -0.015 | 0.022 | 0.016 | 0.007 | 0.083 | 0.037 | 0.051 | 0.031 | 0.003 |
| PGM3 isoform 4 (UniProt O95394) | -0.028 | -0.018 | -0.062 | 0.03 | -0.011 | -0.019 | -0.013 | 0.067 | 0.024 | -0.022 |
| PNPLA4 (UniProt P41247) | -0.267 | -0.091 | -0.02 | 0.007 | 0.058 | -0.047 | 0 | 0.17 | -0.343 | -0.011 |
| POTEI (UniProt P0CG38) | 0.108 | 0.066 | -0.038 | -0.012 | -0.02 | -0.026 | -0.049 | -0.014 | -0.007 | -0.016 |
| PIGT (UniProt Q969N2) | -0.024 | -0.023 | -0.021 | -0.052 | 0.029 | 0.012 | -0.002 | 0.013 | 0.048 | -0.015 |
| PIP4P1 isoform 2 (UniProt Q86T03) | 0.014 | -0.108 | 0.066 | -0.005 | 0 | 0.039 | -0.026 | -0.059 | -0.027 | 0.015 |
| PRIM2 (UniProt P49643) | -0.013 | -0.192 | -0.132 | 0.024 | 0.009 | -0.127 | 0.001 | 0.018 | 0.052 | -0.055 |
| PRMT8 (UniProt Q9NR22) | 0.015 | -0.046 | -0.029 | -0.09 | -0.009 | -0.039 | -0.059 | 0.052 | 0.01 | -0.122 |
| PPIL2 (UniProt Q13356) | -0.02 | -0.096 | -0.093 | 0.069 | -0.023 | -0.194 | 0.073 | 0.067 | 0.047 | -0.065 |
| POM121 (UniProt Q96HA1) | -0.043 | -0.024 | 0.023 | 0.083 | 0.126 | 0.045 | 0.069 | 0 | 0.075 | -0.002 |
| PARN (UniProt O95453) | -0.013 | -0.008 | -0.118 | -0.017 | 0.02 | -0.141 | 0.079 | -0.022 | 0.04 | 0.014 |
| PRPF4B (UniProt Q13523) | -0.064 | -0.047 | -0.052 | 0.085 | -0.209 | -0.32 | 0.022 | -0.146 | 0.02 | 0.046 |
| PHAX (UniProt Q9H814) | 0.013 | 0.001 | -0.15 | 0.003 | -0.028 | -0.138 | -0.031 | -0.037 | -0.034 | 0.037 |
| PRUNE1 (UniProt Q86TP1) | -0.071 | -0.045 | -0.053 | 0.017 | 0.007 | -0.05 | 0.027 | 0.033 | 0.006 | 0.005 |
| PLD3 (UniProt Q8IV08) | 0.034 | 0.013 | -0.024 | 0.004 | 0.016 | -0.005 | -0.094 | -0.037 | 0.007 | 0.009 |
| PDCD6 (UniProt O75340) | 0.038 | -0.014 | -0.003 | 0.001 | 0.026 | -0.017 | -0.048 | -0.153 | 0.002 | 0.004 |
| PTP4A2 (UniProt Q12974) | -0.038 | 0.107 | -0.332 (active) | 0.057 | -0.1 | -0.213 | -0.143 | -0.066 | 0.008 | 0.117 |
| PITRM1 isoform 2 (UniProt Q5JRX3) | -0.016 | -0.045 | -0.022 | 0.009 | -0.027 | -0.034 | -0.051 | 0.09 | -0.032 | -0.005 |
| POLR2K (UniProt P53803) | -0.024 | 0.032 | 0.14 | -0.031 | -0.057 | 0.034 | 0.039 | -0.047 | -0.174 | -0.063 |
| PEF1 (UniProt Q9UBV8) | 0 | 0.053 | -0.006 | -0.004 | 0.049 | -0.01 | -0.019 | -0.014 | -0.025 | -0.003 |
| PPP2R5A (UniProt Q15172) | -0.03 | -0.043 | -0.089 | 0.042 | 0.01 | -0.037 | 0.053 | 0.032 | 0.063 | -0.03 |
| PSMC3 (UniProt P17980) | -0.043 | -0.035 | 0.058 | 0.011 | 0 | 0.06 | 0.033 | 0.003 | 0.026 | 0.004 |
| POLR3K (UniProt Q9Y2Y1) | 0.052 | -0.049 | 0.038 | 0.044 | -0.035 | -0.086 | 0.089 | -0.098 | -0.019 | 0.015 |
| PEX11B (UniProt O96011) | 0.052 | -0.009 | -0.001 | -0.021 | 0.001 | -0.042 | -0.006 | -0.022 | 0.024 | -0.041 |
| PJA2 (UniProt O43164) | -0.057 | -0.014 | 0.054 | 0.061 | -0.013 | -0.003 | 0.004 | -0.053 | -0.003 | 0.049 |
| PYGL (UniProt P06737) | 0.063 | -0.006 | 0.097 | -0.007 | -0.185 | -0.039 | -0.028 | -0.065 | 0.037 | 0.008 |
| POLR2M (UniProt Q6EEV4) | 0.011 | -0.015 | -0.178 | -0.131 | 0.097 | -0.081 | -0.145 | -0.084 | -0.047 | 0.026 |
| PIK3C3 (UniProt Q8NEB9) | -0.007 | -0.039 | 0.044 | 0.027 | -0.003 | -0.012 | 0.25 | 0.002 | 0.05 | -0.018 |
